PNC assembly inh: High Content Assay for Compounds that inhibit the Assembly of the Perinucleolar Compartment | PC3M PTB-GFP, PNC prevalence imaging, 16 h; hits give low values | AID 2417, 2010 | actives 3.1% (n = 140,000) | activity change (PNC), negative = inhibition, % at 10 µM;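 active = readout at or below -70, meaning at least 70% loss of cells showing the perinucleolar compartment, a nuclear body marking cancer cells; inconclusive = readout between -30 and a set limit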
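Compounds are pinned in duplicate onto adhered PC3M cells stably expressing GFP-tagged PTB and incubated 16 h at 37 C. Cells are then fixed, nuclei stained with Hoechst, and PNC-positive cells counted.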
ALDH1A1 inh: qHTS Assay for Inhibitors of Aldehyde Dehydrogenase 1 (ALDH1A1); Potency, µM (top dose mostly 75.3 µM), actives largely listed as inhibitors; AID 1030, 2008; Aldehyde dehydrogenase 1A1 (Homo sapiens), P00352; Purified ALDH1A1, NADH fluorescence, propionaldehyde substrate; actives 7.3% (n = 220,000)
HPGD block: qHTS Assay for Inhibitors of HPGD (15-Hydroxyprostaglandin Dehydrogenase); Potency, µM, usual class: inhibitors; 15-hydroxyprostaglandin dehydrogenase [NAD(+)] (Homo sapiens), P15428; actives 4.3% (n = 150,000); AID 894, 2007; purified HPGD, NADH fluorescence kinetic, PGE2 substrate
Target sequence (P15428 whole entry, looked up): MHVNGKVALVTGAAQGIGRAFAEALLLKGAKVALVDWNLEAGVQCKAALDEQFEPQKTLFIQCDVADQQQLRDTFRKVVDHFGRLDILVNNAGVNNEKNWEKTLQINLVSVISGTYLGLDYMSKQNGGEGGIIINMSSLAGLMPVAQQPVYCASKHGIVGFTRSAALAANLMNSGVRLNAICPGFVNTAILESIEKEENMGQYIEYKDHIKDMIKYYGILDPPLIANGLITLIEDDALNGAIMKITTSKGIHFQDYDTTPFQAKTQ
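20 nM HPGD preincubated 15 min at room temperature with compound in 50 mM Tris-HCl pH 8, 0.01% Tween 20. Started with 1 mM NAD+ and 30 uM prostaglandin E2; NADH fluorescence (360/450 nm) read 5 times over 30-s intervals, last minus first.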
Lamin A splicing: qHTS Assay for Modulators of Lamin A Splicing; HeLa LMNA splicing GFP/RFP minigene ratio, 48 h; Potency, µM (highest dose often 46.1 µM), actives largely listed as inhibitors; actives 0.01% (n = 200,000); AID 1487, 2009; active = well fitted inhibition curve with a large enough effect in the signal ratio, with a control signal flat, not every such curve was filed as active; inconclusive = small, poorly fitted or top-dose-only effect, or effect the other way, or a change in a side signal; the % refers to the signal ratio
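Read-out is the ratio of GFP to DsRed2 object intensity, acquired by 488 nm laser-scanning cytometry on HeLa lamin A-EGFP minigene reporter cells. Compound incubation 48 hrs at 37 °C in Opti-MEM with 2% FBS; DMSO 0.5% final.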
KinaseGlo FLuc: Counterscreen for Luciferase (Kinase-Glo TM) Inhibition; actives 0.28% (n = 200,000); Luciferin 4-monooxygenase (Photuris pensylvanica), Q27757; Kinase-Glo luciferase, ATP luminescence, 8 min; Potency, µM (doses to about 38.3 µM), actives largely listed as inhibitors; active = well fitted inhibition curve with a large enough effect; inconclusive = small, poorly fitted or top-dose-only effect; also: nearly all actives have a fitted effect of over 60% in size
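Luminescence was the read-out, taken after 8-minute incubation at ambient temperature. Luciferase turned over luciferin with 10 uM ATP in imidazole pH 7.2 buffer containing KCl, MgCl2, Tween 20 and BSA.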
Hits are given with their value; . = inactive; ? = inconclusive; / = not tested or not shown; [ ] = dose if it differs, or a comment. Sampled rows, rich in hits. Any-hit rate of the full collection: about 10%. Unless noted, calls follow the shape of the dose curve; as a rule, active = well fitted inhibition curve with a large enough effect (not every such curve was filed as active); inconclusive = small, poorly fitted or top-dose-only effect, or another doubt; inactive = no such curve, though single readings can be large or run the other way.

SMILES	PNC assembly inh	ALDH1A1 inh	HPGD block	Lamin A splicing	KinaseGlo FLuc
O=C(O)CC(c1cccc2ccccc12)N1Cc2ccccc2C1=O (stereo not drawn)	/	.	/	/	.
COC(=O)/C=C1\S/C(=N/N=C/c2ccco2)NC1=O	/	.	/	.	.
O=C(O)c1cc(N/N=C/c2ccc3c(c2)OCCO3)ccc1Cl	.	?	.	.	.
COC(=O)CN1C(=O)C(O)(CC(=O)c2cccc(Br)c2)c2ccccc21 (stereo not drawn)	.	0.56µM	.	.	.
c1cncc(CSc2ncnc3nc[nH]c23)c1	/	.[13.5 µM]	.	/	.[7.66 µM]
COCCn1c(=O)c(-c2cn(C)c3ccccc23)nc2cnc(Oc3ccc(OC)cc3)nc21	/	.	.	/	.
O=C(NCc1ccc(Cl)cc1)c1ccccc1Oc1ccccc1	.	?	10µM	.	.
CN(C)S(=O)(=O)c1cccc(C(=O)OCC(=O)c2ccc3c(c2)NC(=O)CO3)c1	.	22µM	.	.	.
COc1ccc(S(=O)(=O)Nc2cc(C)c(O)c(S(=O)(=O)c3ccccc3)c2)cc1	-102.2	?	.	.	.
CCc1ccc(NC(=O)CSC2=Nc3ccccc3C3=NC(CCC(=O)NCc4ccccc4OC)C(=O)N23)cc1 (stereo not drawn)	/	/	/	.	/
COc1ccc(N(Cc2nnc3n2CCCCC3)C(=O)Nc2ccc(Cl)cc2)cc1Cl	/	/	/	.	/
C/C(=N\N1C(=O)CSC1=S)c1ccc(Br)cc1	/	25µM	/	?	.
CCCc1cc(=O)[nH]c(SCC(=O)Nc2sc3c(c2C#N)CCC(C)C3)n1 (stereo not drawn)	/	22.4µM	/	.	.
COc1cccc(CCc2ccccc2OCC[C@@H]2C[C@@H](O)CN2C)c1	/	.	.	/	.
Cc1ccc(S(=O)(=O)Nc2cc(Cl)c(O)cc2C)cc1	.	?	.	?	.
O=C(CCCOc1ccccc1)N1CCCCC1	.	.	3.98µM	.	.
Cc1nc2sc(C(=O)O)c(N)c2c2c1COC(C)(C)C2	.	14µM	.	.	.
CCOC(=O)N1CCN(c2cc(NCCO)c([N+](=O)[O-])c3nonc23)CC1	/	.	/	?	.
CC1=NNC(=O)/C1=C\c1cn(-c2ccccc2)nc1-c1ccc(F)cc1	/	?	/	?	.
COc1ccc2[nH]c(=O)c(C(c3nnnn3C(C)(C)C)N(Cc3ccco3)CC3CCCO3)cc2c1 (stereo not drawn)	.	?	?	.	.
CCOc1ccc(C(=O)NCC(c2ccco2)S(=O)(=O)c2cccs2)cc1 (stereo not drawn)	/	/	/	.	/
COc1ccc(N(CC(=O)Nc2ccc3c(c2)OCCO3)S(=O)(=O)c2cccnc2)cc1	?	14µM	.	.	.
O=S(=O)(c1cc(Cl)ccc1Cl)N1CCCC1	?	0.089µM	.	.	.
C=CCOC(=O)C1(C(NC(=O)OC)c2ccccc2)C(=O)Cc2ccccc21 (stereo not drawn)	/	4.47µM	.	/	.
CC(=O)OC1CC[C@@]2(C)C3=CC(=O)[C@]4(C)C(CC5OC6(OCC(C)CC6Br)C(C)C54)C3CC[C@H]2C1 (stereo partly drawn)	/	.	.	.	.
SMILES	PNC assembly inh	ALDH1A1 inh	HPGD block	Lamin A splicing	KinaseGlo FLuc
COc1ccc(S(=O)(=O)NC(CC(=O)NC2CCCC2)c2ccco2)cc1 (stereo not drawn)	.	?	.	.	.
COC(=O)Cc1[nH]nc2c1C1(C(=O)N(Cc3ccccc3)c3ccccc31)C(C#N)=C(N)O2 (stereo not drawn)	.	20µM	.	.	.
CN(C)S(=O)(=O)c1cccc(NC(=O)CSc2nncn2-c2ccccc2)c1	/	?	/	.	.
O=C(c1coc2ccc(O)cc12)C1CC1	?	2.8µM	.	.	.
N#CC(C#N)=C1C=CC=CN1/C(=C\c1ccco1)C(=O)c1ccc(Cl)cc1	?	.	20µM	?	.
CCOC(=O)NC(=O)CSc1nnnn1-c1ccccc1	.	?	.	.	.
CN(C)S(=O)(=O)c1cccc(NC(=O)COC(=O)c2ccc([N+](=O)[O-])o2)c1	.	20µM	.	.	.
O=C(CSc1nnc(-c2ccc(S(=O)(=O)N3CCOCC3)cc2)o1)c1ccccc1F	?	?	.	.	.
Cc1nn(-c2ccccc2)c2nc(C3CC3)cc(C(=O)Nc3ccccc3F)c12	/	/	/	.	/
CCOC(=O)c1c(NC(=O)CC)sc(C(C)=O)c1C	.	14µM	?	.	.
Cc1sc(NC(=O)c2cccs2)nc1-c1ccccc1	.	.	/	?	/
COC(=O)NC(/C(C(=O)OC)=C(\C)NCc1ccccc1)c1ccc2ccccc2c1 (stereo not drawn)	/	3.55µM	/	/	/
O=C(NCCc1ccccc1)c1cccc(Br)n1	/	.	.	/	.
Cc1ccc(-c2noc(CCC(=O)N3CCCC3)n2)cc1	?	.	25.1µM	?	.
CCCN1CN(Cc2ccccc2)CC2=C1CC(C)(C)CC2=O	.	7.94µM	.	.	.
O=C(CSc1nnc(NC(=O)C2CCC2)s1)NC1CC1	?	.	.	.	.
CCNc1ncc2nc(C)c(=O)n(C3CC3)c2n1	/	?	/	.	/
Clc1ncnc2scc(C3COc4ccccc4O3)c12 (stereo not drawn)	.	18µM	28µM	.	.
Cc1ccc(-c2ccc(NC(=O)C3C4C=CC(C4)C3C(=O)O)cc2)o1 (stereo not drawn)	.	?	20µM	.	.
O=C1N=C(N2CCN(c3ccccc3)CC2)S/C1=C\c1cn[nH]c1-c1ccccc1	?	.	?	.	.
O=C(CSc1nnc(-c2ccco2)n1Cc1ccccc1)c1ccc(F)cc1	.	4µM	25µM	.	.
COc1ccc(Cl)cc1NC(=O)CN(C)S(=O)(=O)c1ccc2c(c1)CCCN2C(C)=O	/	/	/	.	/
Clc1ccc(-c2nnc3sc(-c4ccc(Br)o4)nn23)cc1	?	.	?	.	.
C[C@H]1CCCC=CC2C[C@H](OC(=O)CN(C)C)C[C@@H]2[C@@H](O)/C=C\C(=O)O1 (stereo partly drawn)	/	.[13.5 µM]	.	/	.[7.66 µM]
Cc1nc(C)n(CC(O)COc2ccc(C(=O)c3ccccc3)cc2)n1 (stereo not drawn)	-95	.	.	?	.
SMILES	PNC assembly inh	ALDH1A1 inh	HPGD block	Lamin A splicing	KinaseGlo FLuc
COc1cc(OC)cc(-c2nnc(SCC(=O)N3CCCCC3)o2)c1	.	.	25µM	.	.
COc1ccc(C(=O)NC(=S)N2CCN(c3ccc([N+](=O)[O-])cc3)CC2)cc1	.	.	.	?	.
CC(C)c1nn2c(=O)cc(COC(=O)CNC(=O)c3ccccc3Cl)nc2s1	/	/	/	.	/
Cc1ccccc1N(CC(=O)NC1CCCC1)C(=O)C1(C)CC(=O)N=C2C=CC=CN21 (stereo not drawn)	-116	?	?	.	.
COc1ccccc1C(c1nnnn1C(C)(C)C)N1CCCc2ccccc21 (stereo not drawn)	?	.	.	.	.
O=C(NC(NC(=S)N1CCOCC1)C(Cl)(Cl)Cl)c1ccc(Cl)cc1 (stereo not drawn)	?	.	.	.	.
Cc1nn(-c2ccccc2)c2c1C1(C(=O)N3c4c(cccc41)C(C)CC3(C)C)C(C#N)=C(N)O2 (stereo not drawn)	.	0.25µM	.	.	.
O=C(Nc1c2c(nn1-c1ccc(Cl)cc1)CS(=O)(=O)C2)c1ccccc1F	/	/	/	.	/
Cn1cccc1CC(=O)NNC(=S)Nc1ccc(Cl)cc1Cl	.	10µM	11µM	.	.
O=C(NC1CCCC1)c1ccc(Br)o1	-85.0	.	15.8µM	.	.
CC(=O)Nc1sc2c(c1CN1CCN(c3ccccn3)CC1)CCCC2	.	22.4µM	.	?	.
Cc1nn(-c2ccccn2)c(C)c1Oc1ccccc1O	.	.	14µM	.	.
CCOC(=O)c1c(NC(=O)COc2ccc(CC)cc2)sc2c1CCCC2	/	/	/	.	/

Screens from PubChem BioAssay.
